According to the supplement of paper PMC3334620:
In all, about 33,000 sequences were measured (“E-score (-0.5 to 0.5)”: median about -0.016, highest 2% from about 0.3 on). What follows is part of a selection rich in the highest values, with near analogues and random picks from the rest.

biological target: T1, Yer184c (UniProt P39961); experiment: PBM E-score (8-mer binding enrichment) (E-score (-0.5 to 0.5)); higher = stronger / more preferred TF binding; settings: protein concentration: 100 nM; construct: GST-full length
T1 sequence: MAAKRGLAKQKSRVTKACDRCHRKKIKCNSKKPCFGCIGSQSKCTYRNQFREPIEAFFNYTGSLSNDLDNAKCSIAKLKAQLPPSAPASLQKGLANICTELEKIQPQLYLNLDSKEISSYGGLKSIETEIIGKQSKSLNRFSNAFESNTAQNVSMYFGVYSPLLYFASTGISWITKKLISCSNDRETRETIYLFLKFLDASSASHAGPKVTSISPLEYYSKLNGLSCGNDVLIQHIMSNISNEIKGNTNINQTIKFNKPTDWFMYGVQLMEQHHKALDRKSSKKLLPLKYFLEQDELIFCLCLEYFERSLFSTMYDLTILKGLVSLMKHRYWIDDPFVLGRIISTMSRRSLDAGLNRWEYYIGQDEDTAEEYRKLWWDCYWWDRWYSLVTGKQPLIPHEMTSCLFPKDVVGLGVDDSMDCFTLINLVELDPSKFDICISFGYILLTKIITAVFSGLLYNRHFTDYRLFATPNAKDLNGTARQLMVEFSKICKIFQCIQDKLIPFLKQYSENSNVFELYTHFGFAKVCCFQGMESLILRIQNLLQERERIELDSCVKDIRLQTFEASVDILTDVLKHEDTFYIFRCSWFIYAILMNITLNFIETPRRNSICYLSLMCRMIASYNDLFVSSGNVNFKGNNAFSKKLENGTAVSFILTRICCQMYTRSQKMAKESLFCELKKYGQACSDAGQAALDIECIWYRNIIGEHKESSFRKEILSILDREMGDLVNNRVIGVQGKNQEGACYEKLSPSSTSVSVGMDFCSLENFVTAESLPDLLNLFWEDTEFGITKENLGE
Experimental: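 Universal 'all 10-mer' protein binding microarrays (Agilent AMADID 015681) probed with GST-tagged S. cerevisiae TFs (full-length or DBD) made by in vitro transcription/translation (PURExpress), about 100-200 nM. Bound TF was detected with fluorescent anti-GST. Each ungapped 8-mer (which stands for itself and its reverse complement) is scored by the PBM enrichment score (E-score), a modified Wilcoxon-Mann-Whitney statistic from -0.5 to +0.5, computed with the Universal PBM Analysis Suite. Scale: above 0.35 generally sequence-specific binding.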

Sequence | PBM E-score
ACGCTTTA | -0.0723
ACCAGCTC | -0.141
CCGGGATC | 0.339
ATTTCGGC | 0.373
AACCGGCA | 0.238
ACGCCGCC | -0.0562
CGGCTTAG | 0.213
CAGAGCAG | -0.00548
GTTTGCCA | -0.0315
CAGCCTCG | -0.0314
AAGCCCAA | -0.106
CAGCCGAG | 0.275
GATAAACC | 0.208
ACGCCAAT | -0.0124
CGCCGGAA | 0.368
ATTGAGTA | 0.191
GATCCGGC | 0.354
CGGGATAG | 0.102
AAATCGGT | 0.0224
GGTCTTGA | -0.0168
CCCCGGCA | 0.0621
ATAGAGGG | -0.135
ATGGGCAC | -0.072
CGGATCAA | 0.318
AACAACCC | -0.0615

Sequence | PBM E-score
ACGCTAAA | 0.0442
ATCCGAAA | 0.321
CCGCGGTA | 0.345
CTTTACCC | 0.00954
CCATCTAC | -0.15
TCATTAAA | 0.343
GCGGATCC | 0.161
ATATACAA | 0.219
TCGGACGA | 0.278
AAATGATT | 0.316
GGGCATTA | -0.199
ATCCGACG | 0.155
AATGGTAC | -0.00404
TCGAGACA | -0.0512
CATACCAC | 0.0462
CTGTGCTA | -0.119
ACCCGAAT | 0.104
GTTTCAGA | 0.0364
CCCCGGAG | 0.135
TATCGGCA | 0.213
CCTCGCCC | -0.125
ACAGGGGA | -0.249
ATAACAAG | 0.209
AGGCCGAA | 0.302
GGGGCCGA | -0.192

Sequence | PBM E-score
ACCCGCGG | 0.351
CGCATGAA | 0.0183
ATTGTTTG | 0.137
CATCTCCC | -0.0754
AGTAGCAT | -0.0361
ATTTTCGA | 0.121
GGGACAAC | -0.0988
AGGCCGAC | 0.0134
ATATTAAA | 0.368
CTTCCGGC | 0.343
ACCACAAG | -0.0787
TCCGGACA | 0.431
ACCCAGTG | -0.306
AAGCGAGT | 0.225
ATTCCAGC | -0.0455
CCGGGCCA | 0.14
GACCGGCC | 0.203
CAACTACC | -0.0226
GATTCCGA | 0.33
ACTTCACC | 0.18
AGTTCCTG | -0.18
AAGATCCG | 0.091
CAGATCCG | 0.317
ATGTCCGA | 0.231
CATTCCGA | 0.278

Sequence | PBM E-score
GCCTTACA | -0.205
ATTCGCGA | -0.0163
TCCGGAGA | 0.397
ATCCGCGA | 0.105
AATTTATG | 0.307
ATCGGCAA | 0.246
CCTCGAGG | -0.112
AAATTCCG | 0.384
CTTATAAA | 0.174
AGCTCGGG | 0.138
AGGTATTG | -0.0873
ACGGGACC | -0.109
GTGGCCAA | -0.156
CGGAACCG | 0.364
TCGGCGAA | 0.294
CAAAGATC | 0.154
GATAACAC | 0.0102
CTGCAACA | 0.152
ATTATGGC | 0.0693
ACCGGAAG | 0.279
ATATAAAG | 0.0639
GTCTGGCA | -0.16
CCGAAAAA | 0.371
AGTGCACT | 0.067
CTGGGTTA | -0.115

Sequence | PBM E-score
ACTCGGAA | 0.341
ACCTCCGG | 0.357
TACTGTCA | -0.0937
GGGTCCGA | 0.113
CCGGGTTC | 0.356
TCTATAGA | -0.137
GTGCCGAA | 0.387
CGGTTCGC | 0.0153
CCCCTGAC | -0.0911
ACGCCGCG | 0.0694
TATAAAAA | 0.373
AATGCCGC | 0.199
TCGCTAAA | 0.0346
CGGATAAA | 0.417
AAACAATA | 0.282
AACCGACT | 0.0723
CTAGAGTA | -0.0589
GCGGTTAA | 0.0539
CAACATCG | 0.0608
ATCTCCGA | 0.36
CGCGTTGA | -0.00366
AGCCGAAC | 0.279
TAGCCGGA | 0.401
CCTCAGCC | -0.233
ATACGGAT | 0.196

Sequence | PBM E-score
AACCGCGG | 0.372
CGGGCCCG | 0.351
ACCGCTCG | -0.135
ATTTGATG | 0.115
CCCGAAAA | 0.263
AACGTAAG | -0.122
ATTTATAC | 0.28
CGGTAAAC | 0.216
CCTGGTTC | -0.0462
CCTGCGAG | 0.00158
ACAGCGAA | 0.117
AGTCCGGC | 0.289
CGGAAATA | 0.424
ACGGCGCC | 0.122
GGCATGAC | -0.199
ATCTCGGA | 0.31
AAACCGGA | 0.306
CAGTGTGA | 0.0148
CATTAGGG | -0.12
ACAACGGT | -0.0406
CGCCGGGC | 0.286
TACCGGCA | 0.251
CTCCGGTC | 0.248
CCAACCAC | -0.0234
CGGAACTC | 0.202

Sequence | PBM E-score
CTAAACGC | 0.0164
ACCCGAGT | 0.0508
AAATACCT | -0.105
CCCGGACC | 0.149
CATGGCGC | -0.0606
AAGTCCCC | -0.18
ATGCCAGA | 0.0873
CCTCAGCG | 0.0964
AGGCTTAC | -0.0812
ATGTATGC | 0.0572
AATAATAC | 0.232
CGGACGAC | 0.23
CGGATACG | 0.247
CTTACTGC | -0.0955
GCCGAGAA | 0.368
TATATAAA | 0.289
CCGGAATC | 0.336
CCGGCAAG | 0.331
GTGCACAA | -0.028
GACATTGC | -0.175
CACCGAAC | 0.143
GGATCGGA | 0.228
GTAACGGA | 0.304
AAGTGGGA | 0.034
